Publication PMC11006913
Positions count from the first letter of the chain named.

What was measured:
Assay in all cases: PBM; 200 nM protein, PBS
Conditions in all cases: dsDNA, one strand shown
HOXA2 [1] = target: HOXA2 (Homo sapiens, UniProt O43364 129-215, R185T)
ALX1 [2] = target: ALX1 (Homo sapiens, UniProt Q15699 118-204, L144V)
ALX3 [3] = target: ALX3 (Homo sapiens, UniProt O95076 139-225, N203Q)
NKX2-6 [4] = target: T1, NKX2-6 (Homo sapiens, UniProt A6NCS4 118-204)
T1 sequence: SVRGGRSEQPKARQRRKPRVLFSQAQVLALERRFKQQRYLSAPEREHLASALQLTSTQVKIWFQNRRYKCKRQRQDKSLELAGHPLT

HOXA2 [5] = target: HOXA2 (Homo sapiens, UniProt O43364 129-215, R185K)
Sequence of HOXA2 (Homo sapiens, UniProt O43364 129-215, R185K) (O43364 129-215 R185K): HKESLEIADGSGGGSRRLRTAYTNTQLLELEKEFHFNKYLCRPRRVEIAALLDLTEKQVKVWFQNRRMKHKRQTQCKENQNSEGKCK

ALX1 [6] = target: ALX1 (Homo sapiens, UniProt Q15699 118-204, L144R)
Sequence of ALX1 (Homo sapiens, UniProt Q15699 118-204, L144R) (Q15699 118-204 L144R): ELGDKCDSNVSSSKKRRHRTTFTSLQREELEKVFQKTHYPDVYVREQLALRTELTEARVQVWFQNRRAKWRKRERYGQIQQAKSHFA

ALX3 [7] = target: ALX3 (Homo sapiens, UniProt O95076 139-225)
Sequence of ALX3 (Homo sapiens, UniProt O95076 139-225) (O95076 139-225): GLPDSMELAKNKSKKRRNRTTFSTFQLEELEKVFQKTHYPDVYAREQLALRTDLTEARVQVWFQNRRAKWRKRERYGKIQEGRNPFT

ALX3 [8] = target: ALX3 (Homo sapiens, UniProt O95076 139-225, L168Q)
Sequence of ALX3 (Homo sapiens, UniProt O95076 139-225, L168Q) (O95076 139-225 L168Q): as the sequence (O95076 139-225) above, with L30Q counted along it

NKX2-6 [9] = target: T2, NKX2-6 (Homo sapiens, UniProt A6NCS4 118-204, F151L)
T2 sequence: T1 sequence with F34L

ALX3 [10] = target: ALX3 (Homo sapiens, UniProt O95076 139-225, L168V)
Sequence of ALX3 (Homo sapiens, UniProt O95076 139-225, L168V) (O95076 139-225 L168V): as the sequence (O95076 139-225) above, with L30V counted along it

HOXA2 [11] = target: HOXA2 (Homo sapiens, UniProt O43364 129-215, Y150S)
Sequence of HOXA2 (Homo sapiens, UniProt O43364 129-215, Y150S) (O43364 129-215 Y150S): as the sequence (O43364 129-215 R185K) above, with Y22S, K57R counted along it

ALX1 [12] = target: ALX1 (Homo sapiens, UniProt Q15699 118-204)
Sequence of ALX1 (Homo sapiens, UniProt Q15699 118-204) (Q15699 118-204): as the sequence (Q15699 118-204 L144R) above, with R27L counted along it

ALX3 [13] = target: ALX3 (Homo sapiens, UniProt O95076 139-225, N203S)
Sequence of ALX3 (Homo sapiens, UniProt O95076 139-225, N203S) (O95076 139-225 N203S): as the sequence (O95076 139-225) above, with N65S counted along it

HOXA2 [14] = target: HOXA2 (Homo sapiens, UniProt O43364 129-215)
Sequence of HOXA2 (Homo sapiens, UniProt O43364 129-215) (O43364 129-215): as the sequence (O43364 129-215 R185K) above, with K57R counted along it

SIX6 [15] = target: T3, SIX6 (Homo sapiens, UniProt O95475 114-200, T165G)
T3 sequence: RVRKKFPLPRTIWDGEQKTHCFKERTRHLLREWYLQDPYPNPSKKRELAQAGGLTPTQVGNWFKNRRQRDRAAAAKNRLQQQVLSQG

MSX2 [16] = target: MSX2 (Homo sapiens, UniProt P35548 130-214, R199I)
Sequence of MSX2 (Homo sapiens, UniProt P35548 130-214, R199I) (P35548 130-214 R199I): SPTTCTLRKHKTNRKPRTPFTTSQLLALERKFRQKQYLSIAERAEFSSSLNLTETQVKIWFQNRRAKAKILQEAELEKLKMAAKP

MSX2 [17] = target: MSX2 (Homo sapiens, UniProt P35548 130-214)
Sequence of MSX2 (Homo sapiens, UniProt P35548 130-214) (P35548 130-214): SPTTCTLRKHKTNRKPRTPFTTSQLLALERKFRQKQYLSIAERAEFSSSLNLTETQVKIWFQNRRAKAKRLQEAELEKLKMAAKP

MSX2 [18] = target: MSX2 (Homo sapiens, UniProt P35548 130-214, F161Y)
Sequence of MSX2 (Homo sapiens, UniProt P35548 130-214, F161Y) (P35548 130-214 F161Y): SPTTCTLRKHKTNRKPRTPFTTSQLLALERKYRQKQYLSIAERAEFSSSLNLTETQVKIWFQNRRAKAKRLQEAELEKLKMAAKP

SIX6 [19] = target: T4, SIX6 (Homo sapiens, UniProt O95475 114-200, T165A)
T4 sequence: T3 sequence with G52A

HESX1 = HESX1 (Homo sapiens, UniProt Q9UBX0 95-180)
Sequence of HESX1 (Q9UBX0 95-180): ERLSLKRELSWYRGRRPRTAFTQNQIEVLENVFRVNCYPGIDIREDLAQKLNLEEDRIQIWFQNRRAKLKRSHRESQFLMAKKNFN

NKX2-6 [20] = target: T5, NKX2-6 (Homo sapiens, UniProt A6NCS4 118-204, R150C)
T5 sequence: T1 sequence with R33C

PROP1 [21] = target: PROP1 (Homo sapiens, UniProt O75360 56-141)
Sequence of PROP1 (Homo sapiens, UniProt O75360 56-141) (O75360 56-141): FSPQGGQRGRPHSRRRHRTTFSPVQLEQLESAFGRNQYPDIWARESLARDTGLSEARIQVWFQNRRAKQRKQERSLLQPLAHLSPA

PROP1 [22] = target: PROP1 (Homo sapiens, UniProt O75360 56-141, R99H)
Sequence of PROP1 (Homo sapiens, UniProt O75360 56-141, R99H) (O75360 56-141 R99H): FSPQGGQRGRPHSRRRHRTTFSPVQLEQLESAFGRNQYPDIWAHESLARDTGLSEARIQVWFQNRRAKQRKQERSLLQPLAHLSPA

PROP1 [23] = target: PROP1 (Homo sapiens, UniProt O75360 56-141, F88S)
Sequence of PROP1 (Homo sapiens, UniProt O75360 56-141, F88S) (O75360 56-141 F88S): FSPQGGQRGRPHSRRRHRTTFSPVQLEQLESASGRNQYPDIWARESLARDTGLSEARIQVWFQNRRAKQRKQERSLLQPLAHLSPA

NKX3-2 [24] = target: NKX3-2 (Homo sapiens, UniProt P78367 192-278, P234S)
Sequence of NKX3-2 (Homo sapiens, UniProt P78367 192-278, P234S) (P78367 192-278 P234S): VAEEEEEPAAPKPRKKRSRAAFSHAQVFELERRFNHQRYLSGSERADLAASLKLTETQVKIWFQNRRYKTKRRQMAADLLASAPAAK

NKX3-2 [25] = target: NKX3-2 (Homo sapiens, UniProt P78367 192-278)
Sequence of NKX3-2 (Homo sapiens, UniProt P78367 192-278) (P78367 192-278): as the sequence (P78367 192-278 P234S) above, with S43P counted along it

Sequence of HOXA2 (Homo sapiens, UniProt O43364 129-215, R185T) (O43364 129-215 R185T): as the sequence (O43364 129-215 R185K) above, with K57T counted along it
Sequence of ALX1 (Homo sapiens, UniProt Q15699 118-204, L144V) (Q15699 118-204 L144V): as the sequence (Q15699 118-204 L144R) above, with R27V counted along it
Sequence of ALX3 (Homo sapiens, UniProt O95076 139-225, N203Q) (O95076 139-225 N203Q): as the sequence (O95076 139-225) above, with N65Q counted along it

Sequence: CCGGTTCC
- binding signal (HOXA2 [1]): 6.98 upbm affinity estimate (log intensity, higher = more binding, comparable within an allelic series)
- binding signal (ALX1 [2]): 6.06 upbm affinity estimate (log intensity, higher = more binding, comparable within an allelic series)
- binding signal (ALX3 [3]): 7.77 upbm affinity estimate (log intensity, higher = more binding, comparable within an allelic series)
- binding signal (NKX2-6 [4]): 9.05 upbm affinity estimate (log intensity, higher = more binding, comparable within an allelic series)
- binding signal (HOXA2 [5]): 10.1 upbm affinity estimate (log intensity, higher = more binding, comparable within an allelic series)
- binding signal (ALX1 [6]): 6.02 upbm affinity estimate (log intensity, higher = more binding, comparable within an allelic series)
- binding signal (ALX3 [7]): 7.63 upbm affinity estimate (log intensity, higher = more binding, comparable within an allelic series)
- binding signal (ALX3 [8]): 7.69 upbm affinity estimate (log intensity, higher = more binding, comparable within an allelic series)
- binding signal (NKX2-6 [9]): 9.2 upbm affinity estimate (log intensity, higher = more binding, comparable within an allelic series)
- binding signal (ALX3 [10]): 7.7 upbm affinity estimate (log intensity, higher = more binding, comparable within an allelic series)
- binding signal (HOXA2 [11]): 10.4 upbm affinity estimate (log intensity, higher = more binding, comparable within an allelic series)
- binding signal (ALX1 [12]): 6 upbm affinity estimate (log intensity, higher = more binding, comparable within an allelic series)
- binding signal (ALX3 [13]): 7.77 upbm affinity estimate (log intensity, higher = more binding, comparable within an allelic series)
- binding signal (HOXA2 [14]): 6.81 upbm affinity estimate (log intensity, higher = more binding, comparable within an allelic series)

Sequence: AGGTGTAA
- binding signal (SIX6 [15]): 10.5 upbm affinity estimate (log intensity, higher = more binding, comparable within an allelic series)

Sequence: CGCCACGC
- binding signal (HOXA2 [1]): 7.14 upbm affinity estimate (log intensity, higher = more binding, comparable within an allelic series)
- binding signal (MSX2 [16]): 9.28 upbm affinity estimate (log intensity, higher = more binding, comparable within an allelic series)
- binding signal (NKX2-6 [4]): 9.43 upbm affinity estimate (log intensity, higher = more binding, comparable within an allelic series)
- binding signal (HOXA2 [5]): 10.1 upbm affinity estimate (log intensity, higher = more binding, comparable within an allelic series)
- binding signal (MSX2 [17]): 9.35 upbm affinity estimate (log intensity, higher = more binding, comparable within an allelic series)
- binding signal (NKX2-6 [9]): 9.12 upbm affinity estimate (log intensity, higher = more binding, comparable within an allelic series)
- binding signal (MSX2 [18]): 9.31 upbm affinity estimate (log intensity, higher = more binding, comparable within an allelic series)
- binding signal (HOXA2 [11]): 10.3 upbm affinity estimate (log intensity, higher = more binding, comparable within an allelic series)
- binding signal (HOXA2 [14]): 7.2 upbm affinity estimate (log intensity, higher = more binding, comparable within an allelic series)

Sequence: AGGTGTCG
- binding signal (SIX6 [15]): 10.5 upbm affinity estimate (log intensity, higher = more binding, comparable within an allelic series)
- binding signal (SIX6 [19]): 10.4 upbm affinity estimate (log intensity, higher = more binding, comparable within an allelic series)

Sequence: ACGACACC
- binding signal (SIX6 [15]): 10.6 upbm affinity estimate (log intensity, higher = more binding, comparable within an allelic series)
- binding signal (SIX6 [19]): 10.6 upbm affinity estimate (log intensity, higher = more binding, comparable within an allelic series)

Sequence: CATGACAC
- binding signal (SIX6 [15]): 10.7 upbm affinity estimate (log intensity, higher = more binding, comparable within an allelic series)

Sequence: CTGGTGTC
- binding signal (SIX6 [15]): 10.6 upbm affinity estimate (log intensity, higher = more binding, comparable within an allelic series)

Sequence: AGACACCA
- binding signal (SIX6 [15]): 10.5 upbm affinity estimate (log intensity, higher = more binding, comparable within an allelic series)

Sequence: GACACCTA
- binding signal (SIX6 [15]): 10.6 upbm affinity estimate (log intensity, higher = more binding, comparable within an allelic series)
- binding signal (SIX6 [19]): 10.5 upbm affinity estimate (log intensity, higher = more binding, comparable within an allelic series)

Sequence: CCGCCGCA
- binding signal (HOXA2 [1]): 7.15 upbm affinity estimate (log intensity, higher = more binding, comparable within an allelic series)
- binding signal (MSX2 [16]): 9.56 upbm affinity estimate (log intensity, higher = more binding, comparable within an allelic series)
- binding signal (HOXA2 [5]): 10.1 upbm affinity estimate (log intensity, higher = more binding, comparable within an allelic series)
- binding signal (MSX2 [17]): 9.59 upbm affinity estimate (log intensity, higher = more binding, comparable within an allelic series)
- binding signal (MSX2 [18]): 9.59 upbm affinity estimate (log intensity, higher = more binding, comparable within an allelic series)
- binding signal (HOXA2 [11]): 10.4 upbm affinity estimate (log intensity, higher = more binding, comparable within an allelic series)
- binding signal (HOXA2 [14]): 7.05 upbm affinity estimate (log intensity, higher = more binding, comparable within an allelic series)

Sequence: GACACCCC
- binding signal (SIX6 [15]): 10.6 upbm affinity estimate (log intensity, higher = more binding, comparable within an allelic series)

Sequence: AAGTAGAG
- binding signal (HESX1): 7.4 upbm affinity estimate (log intensity, higher = more binding, comparable within an allelic series)

Sequence: GGTGTAAC
- binding signal (SIX6 [15]): 10.4 upbm affinity estimate (log intensity, higher = more binding, comparable within an allelic series)
- binding signal (SIX6 [19]): 10.4 upbm affinity estimate (log intensity, higher = more binding, comparable within an allelic series)

Sequence: CCCCCACG
- binding signal (HOXA2 [1]): 6.91 upbm affinity estimate (log intensity, higher = more binding, comparable within an allelic series)
- binding signal (NKX2-6 [20]): 9.26 upbm affinity estimate (log intensity, higher = more binding, comparable within an allelic series)
- binding signal (HOXA2 [5]): 9.95 upbm affinity estimate (log intensity, higher = more binding, comparable within an allelic series)
- binding signal (PROP1 [21]): 6.48 upbm affinity estimate (log intensity, higher = more binding, comparable within an allelic series)
- binding signal (PROP1 [22]): 6.59 upbm affinity estimate (log intensity, higher = more binding, comparable within an allelic series)
- binding signal (PROP1 [23]): 6.32 upbm affinity estimate (log intensity, higher = more binding, comparable within an allelic series)
- binding signal (HOXA2 [11]): 10.4 upbm affinity estimate (log intensity, higher = more binding, comparable within an allelic series)
- binding signal (HOXA2 [14]): 6.93 upbm affinity estimate (log intensity, higher = more binding, comparable within an allelic series)

Sequence: GACCGCCC
- binding signal (HOXA2 [1]): 7.33 upbm affinity estimate (log intensity, higher = more binding, comparable within an allelic series)
- binding signal (ALX1 [2]): 6.66 upbm affinity estimate (log intensity, higher = more binding, comparable within an allelic series)
- binding signal (HOXA2 [5]): 10.1 upbm affinity estimate (log intensity, higher = more binding, comparable within an allelic series)
- binding signal (ALX1 [6]): 6.49 upbm affinity estimate (log intensity, higher = more binding, comparable within an allelic series)
- binding signal (HOXA2 [11]): 10.4 upbm affinity estimate (log intensity, higher = more binding, comparable within an allelic series)
- binding signal (NKX3-2 [24]): 10.5 upbm affinity estimate (log intensity, higher = more binding, comparable within an allelic series)
- binding signal (ALX1 [12]): 6.57 upbm affinity estimate (log intensity, higher = more binding, comparable within an allelic series)
- binding signal (HOXA2 [14]): 7.29 upbm affinity estimate (log intensity, higher = more binding, comparable within an allelic series)
- binding signal (NKX3-2 [25]): 10.5 upbm affinity estimate (log intensity, higher = more binding, comparable within an allelic series)

Sequence: GAATTCTA
- binding signal (HESX1): 6.97 upbm affinity estimate (log intensity, higher = more binding, comparable within an allelic series)

Sequence: GGTGATTA
- binding signal (HOXA2 [1]): 12.6 upbm affinity estimate (log intensity, higher = more binding, comparable within an allelic series)
- binding signal (HOXA2 [5]): 13.1 upbm affinity estimate (log intensity, higher = more binding, comparable within an allelic series)

Sequence: AGGTGTGA
- binding signal (SIX6 [15]): 10.5 upbm affinity estimate (log intensity, higher = more binding, comparable within an allelic series)

Sequence: AGTGACAC
- binding signal (SIX6 [15]): 10.6 upbm affinity estimate (log intensity, higher = more binding, comparable within an allelic series)
- binding signal (SIX6 [19]): 10.5 upbm affinity estimate (log intensity, higher = more binding, comparable within an allelic series)

Sequence: ACGATCAA
- binding signal (HESX1): 7.32 upbm affinity estimate (log intensity, higher = more binding, comparable within an allelic series)

Sequence: GGTGACAC
- binding signal (SIX6 [15]): 10.4 upbm affinity estimate (log intensity, higher = more binding, comparable within an allelic series)
- binding signal (SIX6 [19]): 10.4 upbm affinity estimate (log intensity, higher = more binding, comparable within an allelic series)

Sequence: GAGAATGA
- binding signal (HESX1): 7.23 upbm affinity estimate (log intensity, higher = more binding, comparable within an allelic series)

Sequence: CTACATTA
- binding signal (HOXA2 [1]): 10.6 upbm affinity estimate (log intensity, higher = more binding, comparable within an allelic series)
- binding signal (HOXA2 [5]): 12.2 upbm affinity estimate (log intensity, higher = more binding, comparable within an allelic series)
- binding signal (HOXA2 [11]): 10.8 upbm affinity estimate (log intensity, higher = more binding, comparable within an allelic series)
- binding signal (HOXA2 [14]): 10.8 upbm affinity estimate (log intensity, higher = more binding, comparable within an allelic series)

Sequence: GAGCCCGC
- binding signal (HOXA2 [1]): 7.09 upbm affinity estimate (log intensity, higher = more binding, comparable within an allelic series)
- binding signal (HOXA2 [5]): 10.2 upbm affinity estimate (log intensity, higher = more binding, comparable within an allelic series)
- binding signal (HOXA2 [11]): 10.4 upbm affinity estimate (log intensity, higher = more binding, comparable within an allelic series)
- binding signal (HOXA2 [14]): 7.5 upbm affinity estimate (log intensity, higher = more binding, comparable within an allelic series)

Sequence: CTACGCCC
- binding signal (HOXA2 [1]): 7.29 upbm affinity estimate (log intensity, higher = more binding, comparable within an allelic series)
- binding signal (HOXA2 [5]): 10.3 upbm affinity estimate (log intensity, higher = more binding, comparable within an allelic series)
- binding signal (HOXA2 [11]): 10.5 upbm affinity estimate (log intensity, higher = more binding, comparable within an allelic series)
- binding signal (HOXA2 [14]): 7.38 upbm affinity estimate (log intensity, higher = more binding, comparable within an allelic series)

Sequence: CCCCCGTC
- binding signal (HOXA2 [1]): 7.31 upbm affinity estimate (log intensity, higher = more binding, comparable within an allelic series)
- binding signal (HOXA2 [5]): 10.2 upbm affinity estimate (log intensity, higher = more binding, comparable within an allelic series)
- binding signal (HOXA2 [11]): 10.3 upbm affinity estimate (log intensity, higher = more binding, comparable within an allelic series)
- binding signal (HOXA2 [14]): 7.2 upbm affinity estimate (log intensity, higher = more binding, comparable within an allelic series)
